In PubChem BioAssay (NCI) one finds growth data, which are given here for twelve compounds.

What all share (test): NCI-60 one-dose screen, 48 h (100 = growth as untreated, 0 = no growth, -100 = all killed)
What all share (conditions): 10 µM unless noted

Experiment [1] concerns NCI-H23 lung.
Experiment [2] concerns NCI-H226 lung.
Experiment [3] deals with NCI-H322M lung.
Experiment [4] relates to HOP-62 NSCLC.
Experiment [5] relates to NCI-H460 lung.
Experiment [6] deals with HOP-92 NSCLC.
Experiment [7] deals with NCI-H522 lung.
Experiment [8] deals with A549/ATCC NSCLC.
For experiment [9], the system named is 786-0 renal.
Experiment [10] concerns COLO 205 colon.

Compounds without any hit were thinned out: in the full panel of roughly 83,000, 20% have a hit.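 Values shown are percent growth following 48 h exposure of cells in 96-well plates to a single concentration of compound; below 10 was considered active.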 Unmarked numbers belong to inactive results. Active and inactive are the calls of the source.

Take `C/C=C(\C)C(=O)O[C@@H]1C(O)[C@H]2OC(COC(=O)CCC(=O)CCCCCC[C@H](CCCCC)O[C@@H]3OC(C)[C@H](OC(C)=O)C(O)[C@H]3O2)[C@H]1OC(=O)/C=C/c1ccccc1` (stereo not given in full): the growth is 37.1% in experiment [1]; 1.09% (active) in [2]; 27% in [3]; -2.42% (active) in [4]; 15.9% in experiment [5]; -11.4% (active) in [6]. Moreover, the growth in experiment [7] was 20.9%; in experiment [8], 20.2%; in experiment [9], 5.52% (active); in [10], -2.63% (active).
For the compound `C=CCn1cc(C=C2C(=O)N(C)C(=O)N(C)C2=O)c2ccccc21`, the growth is 84.4% in [1]; -47.6% (active) in experiment [2]; 87.8% in [3]; 97% in [4]; 56% in experiment [5]; 91.2% in experiment [6]. In addition, the growth in experiment [7] is 105%; in experiment [8] it was 107%; in experiment [9] it was 101%; in experiment [10] it was 116%.
As for `COC[C@@H]1C[C@@]2(C)[C@@H](CC[C@@H]3[C@@H]2CC[C@@]2(C)[C@H]3CC[C@]2(C)O)CC1=O`, the growth is 108% in [1]; 106% in [2]; 105% in experiment [3]; 107% in experiment [4]; 101% in experiment [5]; 100% in [6]. The growth in [7] was 73.6%; in experiment [8] it was 90.6%; in [9], 94.9%; in experiment [10], 109%.
In the case of `C[C@]12CCc3sc(-c4ccccc4O)nc3C1=CC[C@@H]1[C@@H]2CC[C@]2(C)C(=O)CC[C@@H]12`, the growth in experiment [1] is 103%; in [2], 108%; in experiment [3], 101%; in experiment [4], 98.9%; in [5] it was 108%; in [6], 115%. The growth in experiment [7] was 99.3%; in [8] it was 103%; in experiment [9], 102%; in experiment [10], 108%.
As to `C=CC[Se]C(=O)c1ccccc1OC(C)=O`, the growth was -21.6% (active) in experiment [1]; 28.1% in experiment [2]; -17% (active) in [3]; -7.57% (active) in experiment [4]; -13.4% (active) in experiment [5]; 15.2% in [6]. Further, the growth in experiment [7] was 47.1%; in experiment [8], 0.797% (active); in experiment [9], -7.14% (active); in [10], 36%.
Turning to `N#C[Se]CCN1C(=O)c2ccccc2C1=O`, the growth in experiment [1] is 39.4%; in [2] it was 36.3%; in experiment [3], 24.4%; in [4] it was 26.4%; in experiment [5], 15.8%; in experiment [6], -3.49% (active). In addition, the growth is 20.2% in experiment [7], 30.6% in [8], 52% in experiment [9] and 61.6% in experiment [10].
In the case of `COc1ccc(C2=CC(c3ccc(OC)c(OC)c3)c3c(c4ccccc4oc3=O)O2)cc1OC` (stereo not given), the growth in experiment [1] was 63.4%; in [2], 89.5%; in experiment [3] it was 35.8%; in experiment [4] it was 49%; in experiment [5], 9.23% (active); in experiment [6], -12.5% (active). Further, the growth is -43.7% (active) in experiment [7], 39.4% in [8], 25.7% in experiment [9] and 9.01% (active) in experiment [10].
`COC(=O)[C@@]1(C)CC[C@]2(C)CC[C@]3(C)C4=CC=C5C(=CC(=O)C(O)=C5C)[C@]4(C)CC[C@@]3(C)[C@@H]2C1`: the growth was -72.6% (active) in experiment [1]; -59.1% (active) in experiment [2]; -95.3% (active) in experiment [3]; -90.6% (active) in [4]; -83% (active) in [5]; -86.7% (active) in experiment [6]. The growth was -78.3% (active) in [7], -92.9% (active) in experiment [8], -90% (active) in experiment [9] and -77.2% (active) in [10].
As to `COc1cc(NC(C)CCCNC2CN3CCC2CC3)c2ncccc2c1` (stereo not given), the growth in experiment [1] was 84.5%; in [2], 87.4%; in experiment [3], 63.3%; in experiment [4], 75.8%; in experiment [5] it was 106%; in [6], 46.6%. Besides, the growth in experiment [7] was 82.1%; in experiment [8] it was 95.1%; in experiment [9], 62.5%; in experiment [10], 35.3%.
`COc1ccc(C/C(C)=C(\c2ccc(OCCN3CCOCC3)cc2)c2ccc(OC(=O)Cc3ccccc3)cc2)cc1`: the growth was -18.3% (active) in [1]; -26.6% (active) in experiment [2]; -8.3% (active) in experiment [3]; -74.1% (active) in [4]; -73.3% (active) in [5]; -76.7% (active) in experiment [6]. Moreover, the growth in experiment [7] is -87.6% (active); in experiment [8], 0.132% (active); in [9], -94.7% (active); in experiment [10], -90.1% (active).
With `COC(=O)[C@@H](C)C[C@H](Cc1cn(C)c2ccccc12)NC(=O)c1csc([C@@H](C[C@H](C(C)C)N(C)C(=O)[C@@H](NC(=O)[C@H]2CCCCN2C)C(C)C)OC(C)=O)n1`, the growth in experiment [1] is 31.9%; in experiment [2], 18%; in experiment [3], 37.8%; in experiment [4], 7.44% (active); in experiment [5] it was 7.12% (active); in experiment [6], 25.7%. Also, the growth in experiment [7] is -7.69% (active); in experiment [8], 15.3%; in [9] it was 6.49% (active); in experiment [10], -58.9% (active).
As for `CC(C)=CCC/C(C)=C/C=N\N=C(/N)N[N+](=O)[O-]`, the growth in experiment [1] was 97.6%; in [2] it was 99.3%; in experiment [3] it was 95.9%; in experiment [4], 87.2%; in experiment [5], 110%; in experiment [6] it was 89.8%. The growth in experiment [7] was 47.7%; in experiment [8], 97.4%; in experiment [9] it was 80.4%; in [10], 103%.
